According to PMC7862700, “An all-to-all approach to the identification of sequence-specific readers for epigenetic DNA modifications on cytosine”:

How the values were obtained:
Assay in all cases: DAPPL (digital affinity profiling via proximity ligation, sequencing); 10 mM Tris-HCl pH 7.5, 50 mM NaCl, 1 mM DTT, 4% glycerol, room temperature, 30 min; GST-TFs on glutathione beads, 16-mer random dsDNA library, 0.1% formaldehyde crosslink after washing; high values mean tight binding
FLI1 = molecular target: T1, FLI1 (Homo sapiens, UniProt Q01543 1-452); details: protein: recombinant; tags: N-terminal GST; dsDNA, one strand shown
T1 sequence: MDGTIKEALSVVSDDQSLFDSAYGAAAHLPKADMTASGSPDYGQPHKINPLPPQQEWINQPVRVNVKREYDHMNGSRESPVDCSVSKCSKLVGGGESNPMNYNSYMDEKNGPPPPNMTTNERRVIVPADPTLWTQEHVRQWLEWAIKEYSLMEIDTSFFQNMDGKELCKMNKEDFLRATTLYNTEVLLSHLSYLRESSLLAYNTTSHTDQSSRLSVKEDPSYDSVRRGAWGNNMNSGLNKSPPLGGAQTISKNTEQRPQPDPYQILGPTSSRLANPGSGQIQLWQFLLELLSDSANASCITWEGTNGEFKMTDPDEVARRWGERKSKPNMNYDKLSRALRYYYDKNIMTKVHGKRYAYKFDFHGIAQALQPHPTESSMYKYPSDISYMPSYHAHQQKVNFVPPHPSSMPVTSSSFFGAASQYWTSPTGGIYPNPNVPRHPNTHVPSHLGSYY
How it was run: (§1)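 Human transcription factors carrying a GST fusion were produced in yeast, bound to glutathione beads, tagged with DNA barcodes and pooled together with a tag-only sample. Each pool was held with 200 nmole of a random double-stranded 16-mer DNA library in Tris/NaCl/DTT/glycerol buffer for 30 min at room temperature, then washed, crosslinked in 0.1% formaldehyde, proximity-ligated with BsaI/T4 ligase (1 h, 37 °C), PCR-amplified and sequenced on an Illumina NextSeq500. Binding signal is the read frequency of each hexamer for a given factor divided by its frequency in the tag-only sample.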

ELK1 = molecular target: T2, ELK1 (Homo sapiens, UniProt P19419 1-428); details: protein: recombinant; tags: N-terminal GST; dsDNA, one strand shown
T2 sequence: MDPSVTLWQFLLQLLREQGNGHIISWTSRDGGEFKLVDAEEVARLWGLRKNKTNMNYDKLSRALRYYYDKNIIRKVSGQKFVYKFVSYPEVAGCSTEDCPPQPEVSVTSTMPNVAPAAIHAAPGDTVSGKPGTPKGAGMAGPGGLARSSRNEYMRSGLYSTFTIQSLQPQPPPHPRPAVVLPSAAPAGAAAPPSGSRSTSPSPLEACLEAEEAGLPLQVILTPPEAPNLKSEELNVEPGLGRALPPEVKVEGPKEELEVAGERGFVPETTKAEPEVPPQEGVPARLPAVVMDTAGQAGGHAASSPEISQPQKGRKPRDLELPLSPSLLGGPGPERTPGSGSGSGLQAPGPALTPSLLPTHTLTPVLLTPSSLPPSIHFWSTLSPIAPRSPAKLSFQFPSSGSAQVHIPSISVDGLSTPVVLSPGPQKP
How it was run: as §1

GABPA = molecular target: T3, GABPA (Homo sapiens, UniProt Q06546 1-454); details: protein: recombinant; tags: N-terminal GST; dsDNA, one strand shown
T3 sequence: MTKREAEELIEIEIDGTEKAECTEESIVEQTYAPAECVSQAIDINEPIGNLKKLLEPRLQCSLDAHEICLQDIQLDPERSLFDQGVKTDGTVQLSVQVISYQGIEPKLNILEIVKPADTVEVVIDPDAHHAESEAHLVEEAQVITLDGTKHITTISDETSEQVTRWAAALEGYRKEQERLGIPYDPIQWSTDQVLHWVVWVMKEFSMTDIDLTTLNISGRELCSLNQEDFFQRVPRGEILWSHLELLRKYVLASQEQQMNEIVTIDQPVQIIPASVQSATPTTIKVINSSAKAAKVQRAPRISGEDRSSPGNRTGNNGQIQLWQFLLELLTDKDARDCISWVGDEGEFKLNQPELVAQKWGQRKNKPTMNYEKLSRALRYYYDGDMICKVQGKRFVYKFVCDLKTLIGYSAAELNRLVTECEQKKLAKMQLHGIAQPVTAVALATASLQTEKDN
How it was run: as §1

ERG = molecular target: T4, ERG (Homo sapiens, UniProt P11308 1-479); details: protein: recombinant; tags: N-terminal GST; dsDNA, one strand shown
T4 sequence: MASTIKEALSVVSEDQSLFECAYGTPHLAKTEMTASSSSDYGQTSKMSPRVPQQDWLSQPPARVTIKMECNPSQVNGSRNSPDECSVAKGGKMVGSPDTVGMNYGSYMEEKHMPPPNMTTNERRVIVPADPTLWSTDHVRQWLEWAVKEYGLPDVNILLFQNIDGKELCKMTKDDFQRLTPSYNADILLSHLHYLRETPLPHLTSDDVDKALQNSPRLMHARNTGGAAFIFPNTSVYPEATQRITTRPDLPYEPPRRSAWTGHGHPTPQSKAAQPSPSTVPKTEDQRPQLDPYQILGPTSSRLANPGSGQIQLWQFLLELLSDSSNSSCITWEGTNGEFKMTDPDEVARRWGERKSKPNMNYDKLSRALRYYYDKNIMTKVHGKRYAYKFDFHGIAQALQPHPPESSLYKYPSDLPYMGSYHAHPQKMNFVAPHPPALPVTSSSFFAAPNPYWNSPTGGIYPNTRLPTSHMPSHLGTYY
How it was run: as §1

ELF1 = ELF1 (Homo sapiens, UniProt P32519 1-619); details: protein: recombinant; tags: N-terminal GST; dsDNA, one strand shown
Chain of ELF1 (P32519 whole entry): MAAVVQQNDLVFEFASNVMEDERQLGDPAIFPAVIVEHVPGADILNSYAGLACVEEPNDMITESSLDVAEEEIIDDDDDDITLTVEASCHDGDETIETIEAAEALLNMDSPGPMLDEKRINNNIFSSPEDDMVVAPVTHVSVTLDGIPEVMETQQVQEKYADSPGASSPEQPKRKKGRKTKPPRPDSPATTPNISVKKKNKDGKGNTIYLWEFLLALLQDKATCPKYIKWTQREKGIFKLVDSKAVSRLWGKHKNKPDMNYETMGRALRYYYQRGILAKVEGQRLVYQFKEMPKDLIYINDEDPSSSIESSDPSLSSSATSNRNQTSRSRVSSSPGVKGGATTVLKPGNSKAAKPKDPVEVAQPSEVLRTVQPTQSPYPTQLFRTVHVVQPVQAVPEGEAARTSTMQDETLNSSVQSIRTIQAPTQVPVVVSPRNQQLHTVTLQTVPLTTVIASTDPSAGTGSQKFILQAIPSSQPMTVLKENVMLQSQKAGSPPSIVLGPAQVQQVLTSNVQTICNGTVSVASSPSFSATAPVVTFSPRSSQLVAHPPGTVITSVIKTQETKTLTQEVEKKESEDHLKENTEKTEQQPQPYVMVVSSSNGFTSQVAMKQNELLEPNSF
How it was run: as §1

EHF = molecular target: T5, EHF (Homo sapiens, UniProt Q9NZC4 1-300); details: protein: recombinant; tags: N-terminal GST; dsDNA, one strand shown
T5 sequence: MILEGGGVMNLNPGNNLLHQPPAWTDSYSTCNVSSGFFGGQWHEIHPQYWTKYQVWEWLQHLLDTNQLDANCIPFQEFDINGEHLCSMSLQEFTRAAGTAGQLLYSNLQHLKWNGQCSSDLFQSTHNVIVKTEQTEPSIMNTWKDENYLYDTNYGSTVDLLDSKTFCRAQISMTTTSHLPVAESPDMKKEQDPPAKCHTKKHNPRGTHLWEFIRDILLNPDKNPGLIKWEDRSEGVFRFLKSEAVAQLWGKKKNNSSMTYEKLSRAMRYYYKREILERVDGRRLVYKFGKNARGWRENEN
How it was run: as §1

SPI1 = SPI1 (Homo sapiens, UniProt P17947 1-270); details: protein: recombinant; tags: N-terminal GST; dsDNA, one strand shown
How it was run: as §1

SPIB = SPIB (Homo sapiens, UniProt Q01892 1-262); details: protein: recombinant; tags: N-terminal GST; dsDNA, one strand shown
Chain of SPIB (Q01892 whole entry): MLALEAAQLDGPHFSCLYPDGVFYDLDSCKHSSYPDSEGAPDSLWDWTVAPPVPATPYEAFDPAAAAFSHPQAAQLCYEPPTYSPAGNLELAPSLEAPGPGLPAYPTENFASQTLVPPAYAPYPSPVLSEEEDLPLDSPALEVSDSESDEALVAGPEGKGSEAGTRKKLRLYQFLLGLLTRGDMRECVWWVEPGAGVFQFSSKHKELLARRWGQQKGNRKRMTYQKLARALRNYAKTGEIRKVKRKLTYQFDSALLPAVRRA
How it was run: as §1

ELK3 = molecular target: T6, ELK3 (Homo sapiens, UniProt P41970 1-407); details: protein: recombinant; tags: N-terminal GST; dsDNA, one strand shown
T6 sequence: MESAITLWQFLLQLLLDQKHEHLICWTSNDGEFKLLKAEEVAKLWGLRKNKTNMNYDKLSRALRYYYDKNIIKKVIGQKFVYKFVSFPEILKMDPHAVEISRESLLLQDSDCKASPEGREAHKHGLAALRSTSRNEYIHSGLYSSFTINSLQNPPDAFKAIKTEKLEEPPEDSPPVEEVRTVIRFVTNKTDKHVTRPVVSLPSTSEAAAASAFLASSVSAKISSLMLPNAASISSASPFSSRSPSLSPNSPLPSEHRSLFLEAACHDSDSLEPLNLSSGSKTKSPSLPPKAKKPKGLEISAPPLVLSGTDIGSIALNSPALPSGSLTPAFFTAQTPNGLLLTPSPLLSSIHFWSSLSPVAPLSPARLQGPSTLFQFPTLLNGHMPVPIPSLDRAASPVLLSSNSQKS
How it was run: as §1

FEV = molecular target: T7, FEV (Homo sapiens, UniProt Q99581 1-238); details: protein: recombinant; tags: N-terminal GST; dsDNA, one strand shown
T7 sequence: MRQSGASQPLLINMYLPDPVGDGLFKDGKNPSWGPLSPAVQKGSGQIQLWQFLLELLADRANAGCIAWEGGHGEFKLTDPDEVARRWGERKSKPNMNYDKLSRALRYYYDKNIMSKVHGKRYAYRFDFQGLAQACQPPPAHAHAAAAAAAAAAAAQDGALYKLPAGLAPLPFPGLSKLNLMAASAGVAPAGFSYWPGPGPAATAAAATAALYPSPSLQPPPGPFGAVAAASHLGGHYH
How it was run: as §1

ETV5 = ETV5 (Homo sapiens, UniProt P41161 1-510); details: protein: recombinant; tags: N-terminal GST; dsDNA, one strand shown
Chain of ETV5 (P41161 whole entry): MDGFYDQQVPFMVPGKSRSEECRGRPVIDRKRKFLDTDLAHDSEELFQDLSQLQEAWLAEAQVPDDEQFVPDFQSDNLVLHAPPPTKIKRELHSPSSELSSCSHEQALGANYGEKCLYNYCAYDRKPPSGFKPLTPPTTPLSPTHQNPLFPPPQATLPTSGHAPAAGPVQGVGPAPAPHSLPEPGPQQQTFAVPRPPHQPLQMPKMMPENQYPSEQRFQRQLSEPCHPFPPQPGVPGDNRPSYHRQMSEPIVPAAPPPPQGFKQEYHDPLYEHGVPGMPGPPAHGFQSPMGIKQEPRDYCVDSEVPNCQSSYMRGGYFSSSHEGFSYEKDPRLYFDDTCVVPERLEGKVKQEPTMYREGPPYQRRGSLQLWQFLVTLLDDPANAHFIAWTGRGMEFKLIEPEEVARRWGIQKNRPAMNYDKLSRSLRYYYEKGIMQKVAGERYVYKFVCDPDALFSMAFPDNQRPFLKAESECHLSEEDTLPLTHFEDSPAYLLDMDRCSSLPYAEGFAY
How it was run: as §1

HSF1 = HSF1 (Homo sapiens, UniProt Q00613 1-529); details: protein: recombinant; tags: N-terminal GST; chain copies: 3; dsDNA, one strand shown
Chain of HSF1 (Q00613 whole entry): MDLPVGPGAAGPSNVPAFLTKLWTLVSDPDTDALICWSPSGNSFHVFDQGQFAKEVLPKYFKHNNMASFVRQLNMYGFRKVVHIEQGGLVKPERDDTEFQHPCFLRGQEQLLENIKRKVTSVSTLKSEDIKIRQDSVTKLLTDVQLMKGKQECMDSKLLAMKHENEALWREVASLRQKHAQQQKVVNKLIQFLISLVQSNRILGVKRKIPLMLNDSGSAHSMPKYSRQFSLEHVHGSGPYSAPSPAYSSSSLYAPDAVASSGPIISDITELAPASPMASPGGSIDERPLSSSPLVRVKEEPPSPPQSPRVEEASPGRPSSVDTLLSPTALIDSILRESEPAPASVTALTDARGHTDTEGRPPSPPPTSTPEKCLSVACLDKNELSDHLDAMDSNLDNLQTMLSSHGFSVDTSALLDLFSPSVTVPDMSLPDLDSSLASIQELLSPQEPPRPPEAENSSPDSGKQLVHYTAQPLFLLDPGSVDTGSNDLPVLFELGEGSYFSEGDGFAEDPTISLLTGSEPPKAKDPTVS
How it was run: as §1

SPIC = molecular target: T8, SPIC (Homo sapiens, UniProt Q8N5J4 1-248); details: protein: recombinant; tags: N-terminal GST; dsDNA, one strand shown
T8 sequence: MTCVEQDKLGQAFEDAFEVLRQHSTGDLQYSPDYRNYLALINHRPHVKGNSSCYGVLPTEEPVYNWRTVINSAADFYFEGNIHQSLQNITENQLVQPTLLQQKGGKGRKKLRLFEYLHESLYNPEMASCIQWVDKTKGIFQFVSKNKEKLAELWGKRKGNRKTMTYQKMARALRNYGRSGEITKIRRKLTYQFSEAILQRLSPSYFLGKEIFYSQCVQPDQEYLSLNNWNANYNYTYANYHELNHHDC
How it was run: as §1

ELF4 = ELF4 (Homo sapiens, UniProt Q99607 1-663); details: protein: recombinant; tags: N-terminal GST; dsDNA, one strand shown
Chain of ELF4 (Q99607 whole entry): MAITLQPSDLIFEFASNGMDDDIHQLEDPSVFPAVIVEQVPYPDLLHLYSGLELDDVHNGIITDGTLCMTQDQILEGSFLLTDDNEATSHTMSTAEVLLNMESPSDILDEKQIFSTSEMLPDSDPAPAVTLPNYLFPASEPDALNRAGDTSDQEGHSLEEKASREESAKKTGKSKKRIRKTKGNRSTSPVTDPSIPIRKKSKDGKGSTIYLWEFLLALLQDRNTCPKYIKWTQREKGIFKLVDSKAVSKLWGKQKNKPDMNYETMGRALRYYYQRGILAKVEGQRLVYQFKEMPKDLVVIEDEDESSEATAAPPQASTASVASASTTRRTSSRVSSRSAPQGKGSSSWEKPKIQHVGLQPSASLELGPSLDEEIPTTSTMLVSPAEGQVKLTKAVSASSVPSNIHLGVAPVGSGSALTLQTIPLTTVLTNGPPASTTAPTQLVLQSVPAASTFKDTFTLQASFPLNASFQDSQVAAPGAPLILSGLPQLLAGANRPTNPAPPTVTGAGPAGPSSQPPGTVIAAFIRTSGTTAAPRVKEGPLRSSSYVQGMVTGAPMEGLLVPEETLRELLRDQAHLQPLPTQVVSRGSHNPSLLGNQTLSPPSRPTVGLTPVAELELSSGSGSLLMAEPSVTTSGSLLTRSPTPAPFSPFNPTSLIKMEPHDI
How it was run: as §1

ELK4 = molecular target: T9, ELK4 (Homo sapiens, UniProt P28324-2 1-405); details: protein: recombinant; tags: N-terminal GST; dsDNA, one strand shown
T9 sequence: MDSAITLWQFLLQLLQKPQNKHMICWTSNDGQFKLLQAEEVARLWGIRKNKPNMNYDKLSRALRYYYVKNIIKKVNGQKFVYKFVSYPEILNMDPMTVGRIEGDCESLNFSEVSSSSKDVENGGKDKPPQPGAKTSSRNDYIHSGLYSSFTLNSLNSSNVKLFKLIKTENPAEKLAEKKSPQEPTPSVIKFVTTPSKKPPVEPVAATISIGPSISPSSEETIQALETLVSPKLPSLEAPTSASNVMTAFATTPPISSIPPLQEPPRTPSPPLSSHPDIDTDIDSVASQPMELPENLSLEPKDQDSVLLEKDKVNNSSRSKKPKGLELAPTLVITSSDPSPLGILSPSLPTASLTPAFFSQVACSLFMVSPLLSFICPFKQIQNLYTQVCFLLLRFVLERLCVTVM
How it was run: as §1

ETV2 = molecular target: T10, ETV2 (Homo sapiens, UniProt O00321 1-342); details: protein: recombinant; tags: N-terminal GST; dsDNA, one strand shown
T10 sequence: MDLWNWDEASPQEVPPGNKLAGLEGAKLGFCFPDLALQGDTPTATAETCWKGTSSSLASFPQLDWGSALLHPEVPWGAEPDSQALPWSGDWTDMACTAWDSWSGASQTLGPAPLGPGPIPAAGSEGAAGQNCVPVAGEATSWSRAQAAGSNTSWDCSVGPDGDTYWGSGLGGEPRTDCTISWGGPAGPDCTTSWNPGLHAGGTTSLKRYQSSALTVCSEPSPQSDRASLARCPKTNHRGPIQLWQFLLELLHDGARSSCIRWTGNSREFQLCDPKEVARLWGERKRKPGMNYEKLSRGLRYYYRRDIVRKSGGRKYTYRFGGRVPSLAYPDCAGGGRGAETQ
How it was run: as §1

ELF3 = molecular target: T11, ELF3 (Homo sapiens, UniProt P78545 1-371); details: protein: recombinant; tags: N-terminal GST; dsDNA, one strand shown
T11 sequence: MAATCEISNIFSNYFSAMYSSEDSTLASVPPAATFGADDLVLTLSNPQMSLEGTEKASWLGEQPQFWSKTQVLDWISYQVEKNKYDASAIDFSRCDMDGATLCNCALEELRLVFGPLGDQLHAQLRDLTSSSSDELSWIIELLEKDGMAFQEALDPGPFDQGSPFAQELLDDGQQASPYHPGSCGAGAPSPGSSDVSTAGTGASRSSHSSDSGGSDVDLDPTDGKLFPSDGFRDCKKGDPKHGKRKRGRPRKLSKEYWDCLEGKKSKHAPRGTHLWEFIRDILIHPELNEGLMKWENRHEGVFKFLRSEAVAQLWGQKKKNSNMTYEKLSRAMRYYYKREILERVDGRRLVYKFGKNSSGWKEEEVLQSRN
How it was run: as §1

ETV1 = ETV1 (Homo sapiens, UniProt P50549 1-477); details: protein: recombinant; tags: N-terminal GST; dsDNA, one strand shown
Chain of ETV1 (P50549 whole entry): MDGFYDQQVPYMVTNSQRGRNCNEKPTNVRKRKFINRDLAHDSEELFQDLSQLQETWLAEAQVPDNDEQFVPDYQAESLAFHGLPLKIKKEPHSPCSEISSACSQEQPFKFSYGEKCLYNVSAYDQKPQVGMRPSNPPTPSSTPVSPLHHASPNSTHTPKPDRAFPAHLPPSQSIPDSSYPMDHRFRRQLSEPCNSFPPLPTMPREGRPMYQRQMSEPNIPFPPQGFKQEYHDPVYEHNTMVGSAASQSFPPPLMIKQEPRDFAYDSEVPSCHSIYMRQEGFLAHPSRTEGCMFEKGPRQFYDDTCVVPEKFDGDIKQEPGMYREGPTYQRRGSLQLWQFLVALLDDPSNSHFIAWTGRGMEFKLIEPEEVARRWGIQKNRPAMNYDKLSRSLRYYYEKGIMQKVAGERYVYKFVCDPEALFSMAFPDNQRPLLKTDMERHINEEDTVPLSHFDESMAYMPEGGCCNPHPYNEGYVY
How it was run: as §1

In the case of CGACAT, the binding signal (FLI1) is reported as 1.37 fold enrichment (6-mer frequency, TF over GST control), the binding signal (ELK1) is reported as 1.23 fold enrichment (6-mer frequency, TF over GST control) and the binding signal (GABPA) is reported as 1.25 fold enrichment (6-mer frequency, TF over GST control). The binding signal (ERG) was 1.31 fold enrichment (6-mer frequency, TF over GST control), the binding signal (ELF1) was 1.25 fold enrichment (6-mer frequency, TF over GST control) and the binding signal (EHF) was 1.26 fold enrichment (6-mer frequency, TF over GST control). The binding signal (SPI1) was 1.27 fold enrichment (6-mer frequency, TF over GST control), the binding signal (SPIB) was 1.3 fold enrichment (6-mer frequency, TF over GST control) and the binding signal (ELK3) was 1.4 fold enrichment (6-mer frequency, TF over GST control). For the same sequence, the binding signal (FEV) was 1.31 fold enrichment (6-mer frequency, TF over GST control), the binding signal (ETV5) was 1.26 fold enrichment (6-mer frequency, TF over GST control) and the binding signal (HSF1) was 1.07 fold enrichment (6-mer frequency, TF over GST control). The binding signal (SPIC) was 1.32 fold enrichment (6-mer frequency, TF over GST control), the binding signal (ELF4) was 1.32 fold enrichment (6-mer frequency, TF over GST control) and the binding signal (ELK4) was 1.3 fold enrichment (6-mer frequency, TF over GST control). For the same sequence, the binding signal (ETV2) was 1.26 fold enrichment (6-mer frequency, TF over GST control), the binding signal (ELF3) was 1.42 fold enrichment (6-mer frequency, TF over GST control) and the binding signal (ETV1) was 1.37 fold enrichment (6-mer frequency, TF over GST control).
